Laboratory results as given in publication PMC7862700, “An all-to-all approach to the identification of sequence-specific readers for epigenetic DNA modifications on cytosine”.

Assays:
Experiment in all cases: DAPPL (digital affinity profiling via proximity ligation, sequencing); 10 mM Tris-HCl pH 7.5, 50 mM NaCl, 1 mM DTT, 4% glycerol, room temperature, 30 min; GST-TFs on glutathione beads, 16-mer random dsDNA library, 0.1% formaldehyde crosslink after washing; high values mean tight binding
Details in all cases: protein: recombinant; tags: N-terminal GST; dsDNA, one strand shown
ERF = biological target: T1, ERF (Homo sapiens, UniProt P50548 1-548)
T1 sequence: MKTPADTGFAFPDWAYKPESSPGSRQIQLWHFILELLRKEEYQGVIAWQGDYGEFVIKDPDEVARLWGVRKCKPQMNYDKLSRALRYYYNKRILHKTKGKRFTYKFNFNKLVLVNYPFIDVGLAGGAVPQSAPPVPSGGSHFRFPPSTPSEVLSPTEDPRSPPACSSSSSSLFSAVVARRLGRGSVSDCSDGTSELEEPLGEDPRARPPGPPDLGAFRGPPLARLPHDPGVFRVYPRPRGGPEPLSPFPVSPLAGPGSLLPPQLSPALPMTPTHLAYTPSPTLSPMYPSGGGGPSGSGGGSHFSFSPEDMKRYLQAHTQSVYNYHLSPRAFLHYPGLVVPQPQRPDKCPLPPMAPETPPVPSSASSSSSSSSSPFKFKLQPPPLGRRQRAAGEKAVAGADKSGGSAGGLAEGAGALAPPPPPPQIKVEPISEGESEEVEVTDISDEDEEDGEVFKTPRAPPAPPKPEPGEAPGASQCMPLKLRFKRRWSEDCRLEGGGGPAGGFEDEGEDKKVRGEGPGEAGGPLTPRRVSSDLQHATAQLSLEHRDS
Summary of the method: (§1)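 Binding signal is each hexamer's read frequency for a factor divided by its frequency in the tag-only sample. The factors were GST-fused human transcription factors from yeast, captured on glutathione beads, DNA-barcoded and pooled with that sample. Pools were incubated with 200 nmole of a random double-stranded 16-mer DNA library in Tris/NaCl/DTT/glycerol buffer at room temperature for 30 min, then washed, crosslinked with 0.1% formaldehyde, proximity-ligated with BsaI/T4 ligase (1 h, 37 °C), PCR-amplified and sequenced on an Illumina NextSeq500.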

ETV3L = biological target: T2, ETV3L (Homo sapiens, UniProt Q6ZN32 1-361)
T2 sequence: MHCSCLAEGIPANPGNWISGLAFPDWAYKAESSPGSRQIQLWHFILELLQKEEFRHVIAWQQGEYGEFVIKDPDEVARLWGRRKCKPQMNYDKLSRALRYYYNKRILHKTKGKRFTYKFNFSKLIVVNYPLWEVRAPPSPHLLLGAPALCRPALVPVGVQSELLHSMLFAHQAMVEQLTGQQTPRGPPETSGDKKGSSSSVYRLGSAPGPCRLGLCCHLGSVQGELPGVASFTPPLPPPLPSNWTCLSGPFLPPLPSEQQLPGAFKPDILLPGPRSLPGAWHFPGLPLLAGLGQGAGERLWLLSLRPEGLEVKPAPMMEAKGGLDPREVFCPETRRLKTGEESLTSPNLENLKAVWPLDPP
Summary of the method: as §1

ETS2 = biological target: T3, ETS2 (Homo sapiens, UniProt P15036 1-469)
T3 sequence: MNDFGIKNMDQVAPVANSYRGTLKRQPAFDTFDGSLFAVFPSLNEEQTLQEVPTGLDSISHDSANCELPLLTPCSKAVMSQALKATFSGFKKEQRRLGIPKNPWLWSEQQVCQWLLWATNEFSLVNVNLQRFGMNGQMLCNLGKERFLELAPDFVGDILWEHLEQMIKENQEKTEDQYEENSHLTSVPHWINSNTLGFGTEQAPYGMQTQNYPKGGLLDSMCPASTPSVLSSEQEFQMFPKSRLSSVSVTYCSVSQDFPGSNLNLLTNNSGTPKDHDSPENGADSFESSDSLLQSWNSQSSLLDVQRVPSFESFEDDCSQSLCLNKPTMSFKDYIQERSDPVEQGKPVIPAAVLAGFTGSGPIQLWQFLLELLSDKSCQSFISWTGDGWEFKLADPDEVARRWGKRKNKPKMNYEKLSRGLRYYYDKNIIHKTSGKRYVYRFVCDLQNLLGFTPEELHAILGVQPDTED
Summary of the method: as §1

SPDEF = biological target: T4, SPDEF (Homo sapiens, UniProt O95238 1-335)
T4 sequence: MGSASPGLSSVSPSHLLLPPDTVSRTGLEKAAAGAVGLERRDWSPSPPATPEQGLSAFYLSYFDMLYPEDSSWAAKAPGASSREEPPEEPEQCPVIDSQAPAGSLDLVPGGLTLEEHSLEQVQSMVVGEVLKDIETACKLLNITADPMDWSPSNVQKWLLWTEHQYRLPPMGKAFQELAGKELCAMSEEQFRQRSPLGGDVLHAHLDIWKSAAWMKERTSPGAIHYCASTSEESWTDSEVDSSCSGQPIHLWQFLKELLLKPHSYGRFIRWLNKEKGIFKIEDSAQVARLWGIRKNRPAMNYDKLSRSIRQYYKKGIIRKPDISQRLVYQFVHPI
Summary of the method: as §1

ETV7 = biological target: T5, ETV7 (Homo sapiens, UniProt Q9Y603 1-341)
T5 sequence: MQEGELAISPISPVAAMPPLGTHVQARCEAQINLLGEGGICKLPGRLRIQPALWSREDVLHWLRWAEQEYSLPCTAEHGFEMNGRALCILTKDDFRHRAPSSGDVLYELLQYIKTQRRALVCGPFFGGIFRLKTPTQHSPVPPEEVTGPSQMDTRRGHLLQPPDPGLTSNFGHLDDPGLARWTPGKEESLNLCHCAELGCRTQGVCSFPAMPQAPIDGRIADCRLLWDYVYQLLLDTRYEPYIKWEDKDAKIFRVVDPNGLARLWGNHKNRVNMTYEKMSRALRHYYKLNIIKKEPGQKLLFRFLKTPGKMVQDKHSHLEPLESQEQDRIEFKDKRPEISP
Summary of the method: as §1

ELF5 = biological target: T6, ELF5 (Homo sapiens, UniProt Q9UKW6-2 1-255)
T6 sequence: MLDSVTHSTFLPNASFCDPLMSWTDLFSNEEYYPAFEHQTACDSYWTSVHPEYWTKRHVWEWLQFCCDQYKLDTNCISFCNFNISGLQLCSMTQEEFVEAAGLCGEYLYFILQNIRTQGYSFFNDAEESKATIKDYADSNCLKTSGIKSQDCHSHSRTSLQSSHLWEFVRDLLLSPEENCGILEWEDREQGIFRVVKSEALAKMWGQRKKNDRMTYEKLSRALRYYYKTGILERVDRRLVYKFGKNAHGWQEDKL
Summary of the method: as §1

ETV3 = biological target: T7, ETV3 (Homo sapiens, UniProt P41162-2 1-143)
T7 sequence: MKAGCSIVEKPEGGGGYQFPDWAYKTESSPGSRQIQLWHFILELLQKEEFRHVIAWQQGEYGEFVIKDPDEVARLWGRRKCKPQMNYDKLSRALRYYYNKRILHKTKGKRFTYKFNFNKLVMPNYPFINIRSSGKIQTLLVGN
Summary of the method: as §1

ETV6 = ETV6 (Homo sapiens, UniProt P41212 1-452)
ETV6, sequence (P41212 whole entry): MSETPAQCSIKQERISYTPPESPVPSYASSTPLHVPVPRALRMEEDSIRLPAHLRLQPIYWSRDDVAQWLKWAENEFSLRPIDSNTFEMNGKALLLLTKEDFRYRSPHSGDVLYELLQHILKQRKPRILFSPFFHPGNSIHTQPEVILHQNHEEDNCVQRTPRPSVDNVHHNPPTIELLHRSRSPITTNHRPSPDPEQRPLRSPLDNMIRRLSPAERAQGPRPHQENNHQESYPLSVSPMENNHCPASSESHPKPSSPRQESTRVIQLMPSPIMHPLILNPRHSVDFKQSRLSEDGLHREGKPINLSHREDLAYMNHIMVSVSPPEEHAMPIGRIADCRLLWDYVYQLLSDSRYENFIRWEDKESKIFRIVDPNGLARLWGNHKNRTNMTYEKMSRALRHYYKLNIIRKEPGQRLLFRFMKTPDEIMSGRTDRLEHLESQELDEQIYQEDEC
Summary of the method: as §1

Row | Sequence | binding signal (ERF) | binding signal (ETV3L) | binding signal (ETS2) | binding signal (SPDEF) | binding signal (ETV7) | binding signal (ELF5) | binding signal (ETV3) | binding signal (ETV6)
1 | TGTGCT | 1.19 fold enrichment (6-mer frequency, TF over GST control) | 1.12 fold enrichment (6-mer frequency, TF over GST control) | 1.12 fold enrichment (6-mer frequency, TF over GST control) | 1.31 fold enrichment (6-mer frequency, TF over GST control) | 1.18 fold enrichment (6-mer frequency, TF over GST control) | 1.15 fold enrichment (6-mer frequency, TF over GST control) | 1.18 fold enrichment (6-mer frequency, TF over GST control) | 1.22 fold enrichment (6-mer frequency, TF over GST control)
2 | CAAAAA | 1.15 fold enrichment (6-mer frequency, TF over GST control) | 1.15 fold enrichment (6-mer frequency, TF over GST control) | 1.12 fold enrichment (6-mer frequency, TF over GST control) | 1.07 fold enrichment (6-mer frequency, TF over GST control) | 1.1 fold enrichment (6-mer frequency, TF over GST control) | 1.07 fold enrichment (6-mer frequency, TF over GST control) | 1.12 fold enrichment (6-mer frequency, TF over GST control) | 1.12 fold enrichment (6-mer frequency, TF over GST control)
3 | TTCAGC | 1.14 fold enrichment (6-mer frequency, TF over GST control) | 1.21 fold enrichment (6-mer frequency, TF over GST control) | 1.27 fold enrichment (6-mer frequency, TF over GST control) | 1.12 fold enrichment (6-mer frequency, TF over GST control) | 1.27 fold enrichment (6-mer frequency, TF over GST control) | 1.16 fold enrichment (6-mer frequency, TF over GST control) | 1.32 fold enrichment (6-mer frequency, TF over GST control) | 1.2 fold enrichment (6-mer frequency, TF over GST control)
4 | TCGCCT | 1.27 fold enrichment (6-mer frequency, TF over GST control) | 1.23 fold enrichment (6-mer frequency, TF over GST control) | 1.24 fold enrichment (6-mer frequency, TF over GST control) | 1.13 fold enrichment (6-mer frequency, TF over GST control) | 1.15 fold enrichment (6-mer frequency, TF over GST control) | 1.33 fold enrichment (6-mer frequency, TF over GST control) | 1.22 fold enrichment (6-mer frequency, TF over GST control) | 1.32 fold enrichment (6-mer frequency, TF over GST control)
5 | ACCCTT | 1.2 fold enrichment (6-mer frequency, TF over GST control) | 1.21 fold enrichment (6-mer frequency, TF over GST control) | 1.1 fold enrichment (6-mer frequency, TF over GST control) | 1.2 fold enrichment (6-mer frequency, TF over GST control) | 1.1 fold enrichment (6-mer frequency, TF over GST control) | 1.19 fold enrichment (6-mer frequency, TF over GST control) | 1.19 fold enrichment (6-mer frequency, TF over GST control) | 1.15 fold enrichment (6-mer frequency, TF over GST control)
6 | CTGTAC | 1.18 fold enrichment (6-mer frequency, TF over GST control) | 1.35 fold enrichment (6-mer frequency, TF over GST control) | 1.33 fold enrichment (6-mer frequency, TF over GST control) | 1.57 fold enrichment (6-mer frequency, TF over GST control) | 1.22 fold enrichment (6-mer frequency, TF over GST control) | 1.36 fold enrichment (6-mer frequency, TF over GST control) | 1.31 fold enrichment (6-mer frequency, TF over GST control) | 1.3 fold enrichment (6-mer frequency, TF over GST control)
7 | CTGTAT | 1.29 fold enrichment (6-mer frequency, TF over GST control) | 1.24 fold enrichment (6-mer frequency, TF over GST control) | 1.22 fold enrichment (6-mer frequency, TF over GST control) | 1.44 fold enrichment (6-mer frequency, TF over GST control) | 1.25 fold enrichment (6-mer frequency, TF over GST control) | 1.34 fold enrichment (6-mer frequency, TF over GST control) | 1.32 fold enrichment (6-mer frequency, TF over GST control) | 1.31 fold enrichment (6-mer frequency, TF over GST control)
8 | TATGTT | 1.17 fold enrichment (6-mer frequency, TF over GST control) | 1.2 fold enrichment (6-mer frequency, TF over GST control) | 1.24 fold enrichment (6-mer frequency, TF over GST control) | 1.18 fold enrichment (6-mer frequency, TF over GST control) | 1.33 fold enrichment (6-mer frequency, TF over GST control) | 1.24 fold enrichment (6-mer frequency, TF over GST control) | 1.26 fold enrichment (6-mer frequency, TF over GST control) | 1.08 fold enrichment (6-mer frequency, TF over GST control)
9 | ATGAGC | 1.29 fold enrichment (6-mer frequency, TF over GST control) | 1.14 fold enrichment (6-mer frequency, TF over GST control) | 1.26 fold enrichment (6-mer frequency, TF over GST control) | 1.12 fold enrichment (6-mer frequency, TF over GST control) | 1.15 fold enrichment (6-mer frequency, TF over GST control) | 1.12 fold enrichment (6-mer frequency, TF over GST control) | 1.34 fold enrichment (6-mer frequency, TF over GST control) | 1.24 fold enrichment (6-mer frequency, TF over GST control)
10 | AATTGT | 1.36 fold enrichment (6-mer frequency, TF over GST control) | 1.29 fold enrichment (6-mer frequency, TF over GST control) | 1.31 fold enrichment (6-mer frequency, TF over GST control) | 1.21 fold enrichment (6-mer frequency, TF over GST control) | 1.39 fold enrichment (6-mer frequency, TF over GST control) | 1.35 fold enrichment (6-mer frequency, TF over GST control) | 1.31 fold enrichment (6-mer frequency, TF over GST control) | 1.26 fold enrichment (6-mer frequency, TF over GST control)
11 | CTCTGC | 1.56 fold enrichment (6-mer frequency, TF over GST control) | 1.52 fold enrichment (6-mer frequency, TF over GST control) | 1.54 fold enrichment (6-mer frequency, TF over GST control) | 1.4 fold enrichment (6-mer frequency, TF over GST control) | 1.27 fold enrichment (6-mer frequency, TF over GST control) | 1.34 fold enrichment (6-mer frequency, TF over GST control) | 1.5 fold enrichment (6-mer frequency, TF over GST control) | 1.27 fold enrichment (6-mer frequency, TF over GST control)
12 | AAATGT | 1.27 fold enrichment (6-mer frequency, TF over GST control) | 1.33 fold enrichment (6-mer frequency, TF over GST control) | 1.44 fold enrichment (6-mer frequency, TF over GST control) | 1.27 fold enrichment (6-mer frequency, TF over GST control) | 1.27 fold enrichment (6-mer frequency, TF over GST control) | 1.48 fold enrichment (6-mer frequency, TF over GST control) | 1.3 fold enrichment (6-mer frequency, TF over GST control) | 1.31 fold enrichment (6-mer frequency, TF over GST control)
13 | ATTGAT | 1.34 fold enrichment (6-mer frequency, TF over GST control) | 1.31 fold enrichment (6-mer frequency, TF over GST control) | 1.29 fold enrichment (6-mer frequency, TF over GST control) | 1.32 fold enrichment (6-mer frequency, TF over GST control) | 1.23 fold enrichment (6-mer frequency, TF over GST control) | 1.27 fold enrichment (6-mer frequency, TF over GST control) | 1.33 fold enrichment (6-mer frequency, TF over GST control) | 1.24 fold enrichment (6-mer frequency, TF over GST control)
14 | CTTAGT | 1.29 fold enrichment (6-mer frequency, TF over GST control) | 1.18 fold enrichment (6-mer frequency, TF over GST control) | 1.15 fold enrichment (6-mer frequency, TF over GST control) | 1.2 fold enrichment (6-mer frequency, TF over GST control) | 1.07 fold enrichment (6-mer frequency, TF over GST control) | 1.13 fold enrichment (6-mer frequency, TF over GST control) | 1.31 fold enrichment (6-mer frequency, TF over GST control) | 1.24 fold enrichment (6-mer frequency, TF over GST control)
